Screens as filed in PubChem BioAssay.
Shown are actives, neighbours in structure and some others; about 21% of the full set was active somewhere.
Cycloheximide cs: affects cycloheximide protein synthesis inhibition readout, counter-screen; cell reporter, cycloheximide protein synthesis inhibition counterscreen; max response, %; hit rate 12% among 300,000; AID 2314; in the data active means max response mostly above about 13%, no sharp cut-off; inactive means mostly below about 14%; further: read at 38.3 µM for the half of the compounds with a filed dose; 0% is about no effect
Shiga inhibitor: blocks Shiga toxin action in Vero cells; inhibition, % at 38.7 µM; Vero cells, Shiga toxin protein synthesis inhibition reporter; AID 2315; hit rate 9.2% among 290,000; in the data active means inhibition mostly above about 28%, no sharp cut-off; inactive means mostly below about 43%; further: 0% is about no effect
Pf growth 48h: P. falciparum growth inhibition at 48 hours (one generation) | hit rate 5.9% among 310,000 | P. falciparum luciferase growth in erythrocytes, 48 h | Potency, µM (doses to about 28.7 µM), for inactives: top-dose activity change, negative = inhibition, hits mostly inhibitors; further: potency means the concentration at half of the fitted maximal effect; on the % scale 0 is the no-effect control and ±100 the full control effect
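Compounds are pin-transferred into medium, infected erythrocytes (2% hematocrit, 0.1% parasitemia final) are added, and plates sit one parasite generation at 37 C in 5% CO2. Detection reagent is then added and luminescence measured.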
NS1 inh: blocks influenza NS1 protein function. Potency, µM (titrated, usually from 46.1 µM), inactives show at the top dose activity, positive = more growth. hit rate 0.4% among 270,000; calls by dose curve; further: potency means the concentration at half of the fitted maximal effect; actives are rising curves; nearly all actives have a fitted effect of over 50% in size
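In this qHTS, NS1 from influenza A is expressed in budding yeast, where it slows growth. Cells are switched from glucose to 2% galactose medium (pH 6.0, -URA), treated with compound, and growth recovery is read at OD600.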
Pf growth 96h: inhibits malaria parasite growth, 96 h; hit rate 6.9% among 320,000; AID 504834; Potency, µM (doses to about 28.7 µM), without a hit: top-dose activity change, negative = inhibition, actives largely listed as inhibitors; P. falciparum luciferase reporter growth, 96 h; further: potency means the concentration at half of the fitted maximal effect; on the % scale 0 is the no-effect control and ±100 the full control effect
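Infected RBCs, 2% Hct / 0.05% parasitemia final; luciferase-reporter P. falciparum; cpd 96 h, 37 C, 5% CO2; luciferase detection reagent; luminescence.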
* marks the source's active call; other numbers are inactive results; ? = inconclusive; nt = no result given; + = active, no number. Unless noted, the call rests on the fitted dose curve; in most records, active means well fitted inhibition curve with a large enough effect; inconclusive means small, poorly fitted or top-dose-only effect, or another doubt; inactive means no such curve, though single readings can be large or run the other way.

SMILES	Cycloheximide cs	Shiga inhibitor	Pf growth 48h	NS1 inh	Pf growth 96h
O=C(CCC(=O)N1CCOc2ccccc21)NCCCN1CCN(Cc2ccccc2)CC1	-1.3	23.3	43.9%	28.2%	?
Cc1c(NC(=O)Nc2cccc(C(F)(F)F)c2)c(=O)n(-c2ccccc2)n1C	-2.4	-10.4	9.2%	-0.3%	-8.3%
COc1cc(-c2ccc3sc(-c4ccsc4)c(C#CCO)c3c2)cc(OC)c1OC	nt	nt	11.7µM*	nt	?
O=[N+]([O-])c1cccc(/C=N/Nc2nc(NCc3ccccc3)nc(N3CCOCC3)n2)c1O	17.8	5.4	6.57µM*	0.7%	?
CC(Sc1nnc(C2CC2)n1N)C(=O)NC1CCCCC1C (configuration not stated)	-1.6	-7.7	9.7%	5.2%	20.7%
CN(C)CCN1C(=O)NC(C)(c2ccc([N+](=O)[O-])cc2)C1=O (configuration not stated)	0.6	-2.2	32.8%	4.0%	?
Cc1ccc2c(c1)sc1ncc(NC(=O)c3ccc(F)cc3)c(=O)n12	12.3	39.1	25.2%	nt	175.7%
Cc1nc(-c2ccc(S(=O)(=O)N3CCN(CCc4ccccc4)CC3)s2)cs1	-0.9	5.4	19.1%	-0.3%	-6.1%
CCN(CC)c1ccc(/C=N/N2CCOCC2)cc1	52.8*	51.8*	111.5%	-6.6%	?
Cc1cc(/C=N/NC(=O)c2cc3ccccc3o2)c(C)n1C	10.8	3.0	?	-1.1%	-12.0%
Cc1cc(-n2nc3ccc(Cl)cc3n2)c(O)c(C(C)(C)C)c1	nt	nt	-2.0%	nt	?
CCCn1nc2cc(C(=O)NCCc3cccs3)ccc2c1OCC	28.5*	73.4*	8.8%	-5.4%	37.9%
COC(=O)C(C)n1nnc2sc(-c3ccccc3)cc2c1=O (configuration not stated)	40.0*	113.4*	201.0%	nt	225.9%
O=[N+]([O-])c1cccc(NC(=S)N2CCc3ccccc32)c1	31.8*	58.4*	9.3%	-24.5%	?
CC(C)n1cc(/C=N/Nc2ccc(C(=O)O)cc2)c2ccccc21	58.4*	53.8*	33.8%	-13.2%	260.2%
Cc1ccc(O)c(Nc2c3ccccc3nc3ccccc23)c1	20.9*	33.4*	?	-53.2%	22.0%
Cc1ccc(COc2ccsc2C(=O)NNC(N)=S)cc1	-9.6	-25.4	-6.5%	12.5%	1.9%
CSc1ccc(/C=C/C(=O)NC(=O)c2ccccc2O)cc1	9.6*	19.7	?	-39.1%	5.3%
Cc1ccc(NC(=O)CCCCCCCCCCC2COCCO2)c(C)c1 (configuration not stated)	-4.1	-7.3	-18.8%	-4.6%	-9.4%
CCn1c(=O)c(CCC(=O)N2CCN(c3ccccn3)CC2)c(C)c2c(C)nn(-c3cccc(C)c3)c21	-0.4	-2.9	9.28µM*	-2.4%	?
COc1ccccc1C(=O)NCCC(=O)Nc1ccc(S(=O)(=O)N2CC(C)CC(C)C2)cc1 (configuration not stated)	nt	nt	?	nt	14.7µM*
O=C(NC1CCCCC1)C(c1cccnc1)N(C(=O)c1csnn1)c1ccc(F)cc1 (configuration not stated)	-0.9	-4.3	-5.9%	-1.2%	?
CCC(=O)Oc1c(C(=O)CC)cc2c(C)cc(=O)oc2c1C	-3.1	18.7	25.0%	-11.3%	44.7%
Cc1cccc(OCCCc2c(C)n[nH]c2C)c1	1.1	-7.6	nt	-54.2%	3.0%
CCOC(=O)c1nnc2cc(-c3ccc(Br)cc3)nn2c1C	-2.7	21.8	226.9%	-13.4%	?
SMILES	Cycloheximide cs	Shiga inhibitor	Pf growth 48h	NS1 inh	Pf growth 96h
COc1ccccc1N1CCN(C(=O)NC23CC4CC(CC(C4)C2)C3)CC1	1.3	-1.8	?	-6.4%	?
O=C(Cn1cc(F)c(=O)[nH]c1=O)NCCO	5.7	2.1	9.1%	nt	0.0%
Cc1cccc(C)c1OCCn1c(CCNC(=O)C2CCCCC2)nc2ccccc21	-3.2	1.7	nt	nt	nt
CN(C)S(=O)(=O)c1ccc(N2CCCC2)c(C(=O)Nc2ccccc2Br)c1	nt	nt	13.1µM*	nt	14.7µM*
CCOc1nc(NC(=O)NS(=O)(=O)c2cccc(Cl)c2)nc(-c2ccccc2)n1	-0.6	0.0	42.4%	13.0%	?
Cc1nn(Cc2c(Cl)cccc2Cl)c(C)c1NC(=O)/C=C/c1cnn(C)c1C	-2.5	-6.2	?	3.9%	-20.3%
C/C(=N/O)c1ccc2c(c1)OCCOCCOc1cc(/C(C)=N/O)ccc1OCCOCCO2	-1.1	-5.9	?	-3.7%	13.1µM*
O=C(NNC(=S)Nc1ccc(Br)cc1)c1ccccc1	22.5*	34.2	82.0%	-14.2%	?
Cc1cc(C)nc(NS(=O)(=O)c2ccc(N/C=C/C(=O)c3ccc(Cl)c(Cl)c3)cc2)n1	-5.4	-3.4	5.0%	25.3%	32.8%
O=C(NN=C1CCCCCC1)c1c[nH]c2ccccc12	11.9	+	2.7%	11.5%	-15.7%
COc1cccc(NC(=S)Nc2cccc3ccccc23)c1	84.6*	109.8*	5.6%	?	-0.2%
CC(C)Oc1cc(C(=O)NC2CCCCC2)c2ccccc2n1	-1.9	-3.7	?	9.0%	-9.9%
